Compounds with a hit are over-represented: about 22% of the library has one in this group of screens.
LmPK inh: blocks Leishmania mexicana pyruvate kinase activity | purified LmPK, Kinase-Glo ATP luminescence, 1 h | Potency, µM (series often up to 57.5 µM), inactives show at the highest dose activity change, negative = inhibition, most hits filed as inhibitors | 290,000 tested, 0.37% active | AID 1721; also: potency is read from the fitted curve at half-maximal effect; % is scaled to controls: 0 for no effect and ±100 for the full control effect
Target sequence (Q27686 whole entry, looked up): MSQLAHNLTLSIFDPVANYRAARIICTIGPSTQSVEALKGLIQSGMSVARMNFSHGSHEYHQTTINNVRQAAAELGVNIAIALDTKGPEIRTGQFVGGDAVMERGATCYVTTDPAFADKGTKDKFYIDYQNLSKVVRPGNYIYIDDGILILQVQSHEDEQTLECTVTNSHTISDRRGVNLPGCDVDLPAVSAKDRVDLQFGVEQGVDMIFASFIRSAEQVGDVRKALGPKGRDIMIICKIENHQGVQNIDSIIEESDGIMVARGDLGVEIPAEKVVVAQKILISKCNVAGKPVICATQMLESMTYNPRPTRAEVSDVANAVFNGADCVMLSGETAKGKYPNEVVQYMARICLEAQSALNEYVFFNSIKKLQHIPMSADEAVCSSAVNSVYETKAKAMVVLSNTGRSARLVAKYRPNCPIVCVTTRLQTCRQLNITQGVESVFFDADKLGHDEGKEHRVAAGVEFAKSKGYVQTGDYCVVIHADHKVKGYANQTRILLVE
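Purified LmPK (0.1 nM) with 0.5 mM PEP and 0.1 mM ADP in imidazole buffer pH 7.2 with MgCl2/KCl, 1 h at room temperature. ATP formed was read by luciferase luminescence and normalized to no-enzyme and uninhibited controls.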
Pf growth 48h: inhibits P. falciparum growth in the first generation, 48 h | 310,000 tested, 5.9% active | P. falciparum luciferase growth in erythrocytes, 48 h | AID 504832 | Potency, µM (highest dose often 28.7 µM), without a hit: at the highest dose activity change, negative = inhibition, usual class: inhibitors; also: potency is read from the fitted curve at half-maximal effect; % is scaled to controls: 0 for no effect and ±100 for the full control effect
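Firefly luciferase activity from engineered P. falciparum reports growth; inhibitors lower the luminescent signal. Cultures contained 2% hematocrit erythrocytes at 0.1% final parasitemia.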
Pf growth 96h: P. falciparum growth inhibition at 96 hour, primary screen for plastid delayed-death inhibitors; P. falciparum luciferase reporter growth, 96 h; Potency, µM (doses to about 28.7 µM), inactives show top-dose activity change, negative = inhibition, actives largely listed as inhibitors; 320,000 tested, 6.9% active; AID 504834; also: potency is read from the fitted curve at half-maximal effect; % is scaled to controls: 0 for no effect and ±100 for the full control effect
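Cell-based qHTS: luciferase-tagged P. falciparum in erythrocytes (2% hematocrit, 0.05% parasitemia final) incubated with compounds for 96 hours, 37 C, 5% CO2; luciferase detection reagent then added and luminescence measured.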
Shiga inhibitor: inhibitors of Shiga toxin in Vero cells | Vero cells, Shiga toxin protein synthesis inhibition reporter | inhibition, % at 38.7 µM | 290,000 tested, 9.2% active; in the data active = inhibition mostly above about 28%, no sharp cut-off; inactive = mostly below about 43%; also: 0% is about no effect
CHX counter: counter-screen hit for Shiga toxin inhibitors, cycloheximide; max response, %; 300,000 tested, 12% active; cell reporter, cycloheximide protein synthesis inhibition counterscreen; in the data active = max response mostly above about 13%, no sharp cut-off; inactive = mostly below about 14%; also: read at 38.3 µM for the half of the compounds with a filed dose; 0% is about no effect
The depositor's hits bear a star; i = inactive; ? = inconclusive; · = no result given; + = active, no number; [ ] = dose if it differs, or a comment. Unless noted, calls follow the shape of the dose curve; as a rule, active = well fitted inhibition curve with a large enough effect; inconclusive = small, poorly fitted or top-dose-only effect, or another doubt; inactive = no such curve, though single readings can be large or run the other way.

SMILES | LmPK inh | Pf growth 48h | Pf growth 96h | Shiga inhibitor | CHX counter
O=C(Nc1ncc(Cc2cccc(C(F)(F)F)c2)s1)c1ccc(-c2cccc([N+](=O)[O-])c2)o1 | 3.2% | ? | 44.9% | -20.3 | -1.1
COc1ccc(NS(=O)(=O)c2ccc(C)c(C(=O)NCCCN3CCCC3=O)c2)cc1 | · | ? | -20.2% | · | ·
Cc1ccc(-c2nnc(Nc3ccc(C(N)=O)cc3)c3ccccc23)cc1S(=O)(=O)NCC1CCCO1 (configuration not stated) | 0.2% | 8.28µM* | ? | 2.1 | -2.9
O=C(COc1ccccc1)NC1CCSC1=O (configuration not stated) | 1.3% | 24.3% | 32.9% | 8.8 | 7.0
Cc1cc2cc(CNC(=O)NC3CCCCC3)ccc2[nH]1 | 6.5% | ? | · | 39.7* | 17.9*
Cc1cc(C)n2nc(SCc3nc4ccccc4[nH]3)nc2n1 | 6.7% | 44.6% | 7.38µM* | + | 14.4
Cc1ccc(-c2nc(C#N)c(N3CCC(C)CC3)o2)cc1 | 2.8% | 17.4% | 0.0% | 64.6 | 16.6*
COc1cc(OC)cc(C(=O)NNC(=O)C2CCCC2)c1 | 0.6% | 14.0% | 47.1% | -8.3 | 2.6
Cc1cc(C2=NNC(=NC3CC3)SC2)c(C)n1-c1ccccc1F | -28.1% | ? | ? | -20.8 | 3.5
Cc1cccc(NC2SC(=O)NC2=O)c1 (configuration not stated) | 7.2% | -7.3%[5.75 µM] | -20.6% | 14.8 | 0.4
CSc1ccc(/C=N/NC(=O)COc2ccc(Br)cc2Cl)cc1 | -4.1% | -22.1% | ? | 0.9 | -0.1
O=C(O)c1ccc(COc2ccc(Cl)cc2)o1 | -9.1% | 34.5% | -0.2% | 41.6 | 24.2*
CCC(C)c1ccc(OCC(=O)Nc2ccc(Cl)cn2)cc1 (configuration not stated) | -8.0% | · | -10.3% | 21.5 | 34.6*
COc1ccc2c3c(c(=O)oc2c1)C1O[C@](c2ccsc2)(Cc2cc(C#N)ccc21)O3 | 0.2%[11.5 µM] | ? | 26.7%[5.75 µM] | i | -2.5
COC(=O)[C@H](CC(C)C)NS(=O)(=O)N(Cc1ccccc1)[C@@H](CC(C)C)C(=O)OC | · | 8.28µM* | ? | · | ·
COc1ccc(Cl)cc1NC(=O)CN1CCCCCC1 | -6.0% | -5.5% | ? | 15.0 | 1.9
CC(=O)Nc1ccc2c(c1)nc1n2CCOC1 | -4.3% | · | 23.6% | 13.9 | 0.2
O=C(CCc1nc(-c2ccccc2)no1)NCCc1ccccc1 | -1.3% | 21.2% | 0.0% | -12.4 | 11.6
CN(CC(=O)Nc1ccccc1C(F)(F)F)C(=O)COc1cccnc1[N+](=O)[O-] | -5.6% | 13.7% | 0.1% | -11.3 | 2.1
COc1ccc(NC(=O)CCC(=O)c2cccs2)cc1Cl | 3.7% | 52.1% | 43.6% | 11.3 | 9.5*
N#Cc1c(SCC(=O)OCc2ccccc2)nsc1SCC(=O)OCc1ccccc1 | -3.4% | · | -10.3% | -8.1 | -3.3
Cc1ccc(C(=O)N/C(=C\c2cccc([N+](=O)[O-])c2)C(=O)NC(Cc2ccccc2)C(=O)O)cc1 (configuration not stated) | -11.6% | 26.8% | 3.6% | -26.1 | 1.0
CCN(CC)C(=O)COc1ccc(/C(C)=N/Nc2ncc(Cl)cc2Cl)cc1 | 4.7% | -15.1% | 22.1% | 65.5* | 28.2*
CCOC(=O)N/N=C\c1ccc(OC(=O)c2ccc3c(c2)OCO3)cc1 | -3.7%[11.5 µM] | -6.2% | 2.1% | 34.8 | 41.8*
C=CCNC(=O)Nc1ccc2oc(C)nc2c1 | -6.9% | 34.3% | · | 15.5 | 6.4
SMILES | LmPK inh | Pf growth 48h | Pf growth 96h | Shiga inhibitor | CHX counter
COc1ccc(C2=NN(C(N)=S)C(c3ccco3)C2)cc1 (configuration not stated) | 10.6% | 32.8% | -28.1% | 27.4 | 19.8*
COc1ccccc1Nc1nc(-c2sc(NC(=O)c3cccc(Cl)c3)nc2C)cs1 | -3.5% | ? | 9.28µM* | 10.3 | 13.7*
COc1cc(/C=N/Nc2nc3ccccc3[nH]2)cc(Br)c1OCC(=O)N(C)C | 8.2% | 0.465µM* | 0.465µM* | 138.8* | 37.1*
O=C(NC1CCCCC1)N(Cc1nc2ccccc2c(=O)[nH]1)C1CCCCC1 | -0.7% | ? | -4.7% | 65.2* | 25.0*
Cc1cc([N+](=O)[O-])ccc1NC(=O)Nc1ccc(F)cc1F | 4.4% | ? | 1.3% | -11.9 | -1.4
CCC(=O)Nc1cccc(C(=O)OCC(=O)c2ccccc2Cl)c1 | 0.8% | 35.5% | 37.0% | 74.4* | 30.9*
Cc1cc(C(=O)CSc2nnc(-c3ccc(F)cc3)o2)c(C)n1CC1CCCO1 (configuration not stated) | -0.8% | -6.4% | 13.1µM* | 15.1 | 9.8
CC12CCC=CC1C(c1ccc3ccccc3c1Br)N(Cc1ccccc1)C2=O (configuration not stated) | · | · | · | -2.9 | 10.0
CC(C)(C)n1ncc2c(=O)n(CC(=O)NC3CCCCC3)cnc21 | 0.6% | 93.6% | · | 84.8* | 34.7*
Cc1ccc(NC(=O)c2[nH]cnc2C(=O)NN)cc1 | -8.4% | 12.7% | 6.3% | 71.2* | 25.7*
CCOc1ccc(CNC(=O)c2ccc3nc(N4CCOCC4)sc3c2)cc1 | -1.2% | -1.0% | 1.0% | -2.0 | 8.3
O=C(Nc1cccc(S(=O)(=O)N2CCCCC2)c1)C1CC(=O)N(Cc2ccccc2)C1 (configuration not stated) | · | 13.1µM* | ? | · | ·
O=C(O)c1cc(N/N=C/c2c[nH]c3ccccc23)ccc1Cl | 0.6% | 95.6% | 334.8% | + | 58.1*
COc1ccccc1OCC(=O)Nc1ccc2c(c1)OCO2 | -1.5% | 46.1% | -7.9% | 65.8* | 25.2*
Cc1cc(=O)n2[nH]c(C)cc2n1 | 6.1% | 8.1% | 12.9% | 12.6 | 7.5
COc1ccc(NC(=O)C/C(C)=N/NC(=O)C(=O)NC2CCCCC2)c(OC)c1 | 0.0% | 6.5% | ? | 13.2 | -4.2
O=c1c2cc(NC(=S)NC3CCCC3)ccc2nc2n1CCCCC2 | 3.3% | -9.6% | ? | 37.7 | 29.9*
Oc1c(CN2CCN(c3ccccn3)CC2)cc(Cl)c2cccnc12 | 1.3% | 2.33µM* | · | 7.0 | 13.7*
CC1CN(c2ccccc2)CCN1C(=O)c1cc(COc2c(F)cccc2F)on1 (configuration not stated) | 8.5% | -7.1% | 19.6% | 38.2 | -2.0
CSCC[C@H](NC(=O)[C@H](CC(C)C)NC(=O)[C@H](CO)NC(=O)[C@H](CCC(=O)O)NC(=O)[C@H](CC(C)C)NC(=O)[C@H](Cc1ccc(O)cc1)NC(=O)[C@H](CCCCN)NC(=O)[C@H](CCCCN)NC(=O)[C@H](C)NC(=O)[C@H](CO)NC(=O)[C@H](CC(C)C)NC(=O)[C@H](CCC(N)=O)NC(=O)CNC(=O)[C@H](CC(C)C)NC(=O)[C@H](CC(C)C)NC(=O)[C@H](CCCCN)NC(=O)[C@H](CO)NC(=O)[C@H](Cc1ccccc1)NC(=O)[C@H](CC(=O)O)NC(=O)[C@H](CO)NC(=O)[C@@H](NC(=O)[C@H](Cc1ccccc1)NC(=O)[C@@H](NC(=O)CNC(=O)[C@H](CC(=O)O)NC(=O)[C@H](C)NC(=O)[C@@H](N)Cc1cnc[nH]1)C(C)C)[C@@H](C)O)C(N)=O | · | · | · | -5.2 | -7.8
CCN1CCN(CCCNC(=O)c2ccc(NC(=O)C3=CSCCO3)cc2)CC1 | 1.8% | 14.5% | 45.0% | 7.7 | 1.2
FC(F)Oc1ccc(-n2cc(-c3ccccc3)[n+]3c2CCCCC3)cc1 | -6.5% | 1.17µM* | ? | 16.8 | 0.2
CSc1ccc(NC(=O)C(C)N2CCN(C)CC2)cc1 (configuration not stated) | -2.4% | 3.7%[0.00184 µM] | 11.6% | -8.5 | -2.2
Cc1cc(C)nc(NC(=O)CSc2ncccn2)n1 | -4.8% | 19.1% | ? | 50.7 | -4.1
CC1=C(Nc2ccc(C(=O)O)cc2)C(=O)c2ccccc2C1=O | -0.1% | 51.7% | 26.1% | 15.8 | 13.0

Screens from PubChem BioAssay.
